In PubChem BioAssay (NCI):
Compounds without any hit were thinned out: in the full panel of roughly 83,000, 20% have a hit.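 For each line, cells grew in 96-well plates with the test compound present at a single concentration for 48 hours.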 Active and inactive are the calls of the source. The calls were made as follows: active = growth percent below 10; inactive = the rest.

Columns and labels:
Assay in all cases: NCI-60 one-dose screen, 48 h (100 = growth as untreated, 0 = no growth, -100 = all killed)
Conditions in all cases: 10 µM unless noted
[1] = system: T-47D breast
[2] = system: BT-549 breast
[3] = system: MDA-MB-435 melanoma
[4] = system: SW-620 colon
[5] = system: MCF7 breast
[6] = system: HCT-116 colon
[7] = system: HCC-2998 colon
[8] = system: NCI/ADR-RES ovarian
[9] = system: KM12 colon

Measured: growth

CCC1(C)CC(CCNCc2ccccc2O)(c2ccc(C)cc2)CCO1 (stereo not drawn)
inactive: [1] 103% | [2] 101% | [3] 100% | [4] 103% | [5] 97.3% | [6] 109% | [7] 117%

Fc1ccc2c(c1)c(-c1nc(-c3c[nH]c4ncccc34)cs1)cn2CCN1CCOCC1
inactive: [8] 33.6% | [2] 49.6% | [3] 21.5% | [4] 62.9% | [5] 29.7% | [6] 52.6% | [7] 92.9% | [9] 32.2%

CCCc1cc(O)c2c3c(c(=O)oc2c1)CN(C)CC3
active: [3] -57.8%
inactive: [1] 25.5% | [2] 39.2% | [4] 12.8% | [5] 19% | [6] 20.8% | [7] 53.9%

CC12CC(=O)C3(SC#N)C(CCC4=CC(=O)CCC43C)C1CCC2=O (stereo not drawn)
inactive: [1] 32.8% | [2] 90.7% | [3] 70.9% | [4] 40.6% | [5] 57.7% | [6] 39.7% | [7] 105% | [9] 102%

CC(CO)NC1CCCCC1 (stereo not drawn)
inactive: [8] 116% | [2] 106% | [3] 112% | [4] 105% | [5] 109% | [6] 105% | [7] 106% | [9] 114%
